PubChem BioAssay (Tox21)
Results filed as inconclusive are left out. Calls of active or inactive are those of the source. Calls follow the shape of the dose curve; as a rule, active = well fitted curve in the direction sought with a large enough effect in the repeat runs; inconclusive = weak or mixed curves; inactive = no such curve, though single readings can be large; an effect the other way counts as inactive or inconclusive.

Key:
[1] = qHTS RealTime-Glo MT Cell Viability Assay in HEK293 cells - 0 hour (AID 1224880); also: top concentration of the series differs between compounds; nearly all actives have a fitted effect of over 45% in size
Method in brief: (§1)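 qHTS format; HEK293 cells with NanoLuc/prosubstrate reagent, 37 C/5% CO2 for 5 h pre-dosing; compounds 23 nL in DMSO; luminescence at each time point reflects viable cells.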

[2] = A CellTox Green Cytotoxicity Assay to monitor cytotoxicity in HEK293 cells - 32 hour (AID 1224881); also: nearly all actives have a fitted effect of over 40% in size
Method in brief: (§2)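 Each value comes from one timepoint of a single continuous run in which HEK293 cells with CellTox Green were exposed to compound for up to 40 h at 37 C, dye fluorescence rising with cell death.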

[3] = A CellTox Green Cytotoxicity Assay to monitor cytotoxicity in HepG2 cells - 0 hour (AID 1224882); also: nearly all actives have a fitted effect of over 35% in size
Method in brief: (§3)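 Continuous culture of HepG2 cells with a membrane-impermeant DNA dye; rising fluorescence marks dead cells. Compound exposure lasted up to 40 h at 37 C, with reads every 8 h from 0 h.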

[4] = A CellTox Green Cytotoxicity Assay to monitor cytotoxicity in HepG2 cells - 32 hour (AID 1224883); also: nearly all actives have a fitted effect of over 50% in size
Method in brief: as §3

[5] = qHTS RealTime-Glo MT Cell Viability Assay in HepG2 cells - 16 hour (AID 1224885); also: nearly all actives have a fitted effect of over 50% in size
Method in brief: (§4)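 HepG2 cells were seeded at 600 cells/well together with NanoLuc luciferase and a cell-permeant prosubstrate, preincubated 5 h at 37 C/5% CO2, then pin-dosed with compounds in DMSO. Nonlytic luminescence from viable cells was read at each time point.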

[6] = qHTS RealTime-Glo MT Cell Viability Assay in HEK293 cells - 24 hour (AID 1224886); also: top concentration of the series differs between compounds; nearly all actives have a fitted effect of over 50% in size
Method in brief: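 HEK293 cells were seeded at 600 cells/well together with NanoLuc luciferase and cell-permeant prosubstrate, preincubated 5 h at 37 C/5% CO2, then given compound in DMSO by pintool. Luminescence from viable-cell prosubstrate reduction was read repeatedly over 40 h.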

[7] = qHTS RealTime-Glo MT Cell Viability Assay in HEK293 cells - 8 hour (AID 1224887); also: top concentration of the series differs between compounds; nearly all actives have a fitted effect of over 50% in size
Method in brief: as §1

[8] = A CellTox Green Cytotoxicity Assay to monitor cytotoxicity in HEK293 cells - 16 hour (AID 1224888); also: nearly all actives have a fitted effect of over 35% in size
Method in brief: as §2

[9] = qHTS RealTime-Glo MT Cell Viability Assay in HepG2 cells - 0 hour (AID 1224889); also: nearly all actives have a fitted effect of over 50% in size
Method in brief: as §4

[10] = A CellTox Green Cytotoxicity Assay to monitor cytotoxicity in HEK293 cells - 8 hour (AID 1224884); also: nearly all actives have a fitted effect of over 35% in size
Method in brief: as §2
% is scaled to controls: 0 for no effect and ±100 for the full control effect.

C=C(C)C(=O)OCCC(F)(F)C(F)(F)C(F)(F)C(F)(F)C(F)(F)C(F)(F)F
inactive: Potency [1] | Potency [2] | Potency [3] | Potency [4] | Potency [5] | Potency [6] | Potency [7] | Potency [8] | Potency [9]

Nc1nc2ccc(OC(F)(F)F)cc2s1
inactive: Potency [1] | Potency [2] | Potency [3] | Potency [4] | Potency [10] | Potency [5] | Potency [7] | Potency [8] | Potency [9]

COC(OC)OC
inactive: Potency [1] | Potency [2] | Potency [3] | Potency [4] | Potency [10] | Potency [6] | Potency [7] | Potency [8] | Potency [9]

O=C(NC(Cc1cc(=O)[nH]c2ccccc12)C(=O)O)c1ccc(Cl)cc1 (centres undefined)
inactive: Potency [1] | Potency [2] | Potency [3] | Potency [4] | Potency [10] | Potency [6] | Potency [7] | Potency [8] | Potency [9]

CCOC(=O)N1CCC(Nc2ccc(Cl)cc2N)CC1
inactive: Potency [1] | Potency [2] | Potency [3] | Potency [4] | Potency [10] | Potency [5] | Potency [7] | Potency [8]

CCCc1nc2c(C)cc(-c3nc4ccccc4n3C)cc2n1Cc1ccc(-c2ccccc2C(=O)O)cc1
inactive: Potency [1] | Potency [2] | Potency [3] | Potency [4] | Potency [10] | Potency [5] | Potency [8]

CCC(=O)OCc1ccc(OC)cc1
inactive: Potency [1] | Potency [2] | Potency [3] | Potency [4] | Potency [10] | Potency [6] | Potency [7] | Potency [8] | Potency [9]

CCC1CCC(CCC(=O)O)C1 (centres undefined)
inactive: Potency [1] | Potency [2] | Potency [3] | Potency [4] | Potency [10] | Potency [6] | Potency [7] | Potency [8] | Potency [9]

O=[N+]([O-])c1ccc2ncccc2c1
inactive: Potency [1] | Potency [2] | Potency [3] | Potency [4] | Potency [5] | Potency [6] | Potency [7] | Potency [8] | Potency [9]

CCOC(=O)c1ccc(NC(=O)CN2CCCCC2)cc1
inactive: Potency [1] | Potency [2] | Potency [3] | Potency [4] | Potency [10] | Potency [6] | Potency [8] | Potency [9]

C=Cc1ccc(OC(C)=O)cc1
inactive: Potency [1] | Potency [2] | Potency [3] | Potency [4] | Potency [10] | Potency [7] | Potency [8]

CCCCCC
inactive: Potency [1] | Potency [2] | Potency [3] | Potency [4] | Potency [5] | Potency [6] | Potency [7] | Potency [8]

Cc1ccccc1S(N)(=O)=O
inactive: Potency [1] | Potency [2] | Potency [3] | Potency [4] | Potency [10] | Potency [6] | Potency [7] | Potency [8] | Potency [9]

C=C(C)c1ccccc1
inactive: Potency [1] | Potency [2] | Potency [3] | Potency [4] | Potency [10] | Potency [6] | Potency [7] | Potency [8] | Potency [9]

CC1=CC[C@@H]2C[C@H]1C2(C)C
inactive: activity change, negative = cytotoxicity [1] -16.1% [at 15.8 µM] | cytotoxicity increase [2] 1.12% [at 15.8 µM] | cytotoxicity [3] -3.74% [at 15.8 µM] | cytotoxicity increase [4] -9% [at 15.8 µM] | cytotoxicity increase [10] 0.245% [at 15.8 µM] | activity change, negative = cytotoxicity [6] 1.87% [at 15.8 µM] | activity change, negative = cytotoxicity [7] -0.368% [at 15.8 µM] | activity change [8] 1.29% [at 15.8 µM, active compounds read high] | activity change, negative = cytotoxicity [9] -1.11% [at 15.8 µM]

CC(C(=O)O)c1ccc(C(=O)c2cccs2)cc1 (centres undefined)
inactive: Potency [1] | Potency [2] | Potency [3] | Potency [4] | Potency [10] | Potency [5] | Potency [6] | Potency [8] | Potency [9]

CCCCCCCCCCCCCCN(C)C
inactive: activity change, negative = cytotoxicity [1] 0% [at 15.8 µM] | cytotoxicity increase [2] -32.2% [at 15.8 µM] | cytotoxicity [3] -1.15% [at 15.8 µM] | cytotoxicity increase [4] -7.28% [at 15.8 µM] | cytotoxicity increase [10] -28% [at 15.8 µM] | activity change, negative = cytotoxic [5] -0.238% [at 15.8 µM] | activity change [8] -30.9% [at 15.8 µM, active compounds read high] | activity change, negative = cytotoxicity [9] -19.6% [at 15.8 µM]

CC(=O)c1ccc[nH]1
inactive: Potency [1] | Potency [2] | Potency [3] | Potency [4] | Potency [5] | Potency [6] | Potency [7] | Potency [8] | Potency [9]
